Bioassay records deposited in PubChem by National Center for Advancing Translational Sciences (NCATS).
The entries come from a sample that favours hits as a whole.
Methyltransferases – Primary Screen for Target Class Profiling of Small Molecule Inhibitors of Methyltransferases; hit rate 3.9% among 25,000; purified enzyme, MTase-Glo SAH luminescence; stronger effect = lower value; calls only at 40 µM; call rule not given here
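Each enzyme was assayed with SAM and its substrate. SAH formation detected by MTase-Glo luminescence; single-point 40 uM screen[…].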
* hit, by the source's call; i = inactive; + = active, no number; ! = not confirmed by another sample. On the % scale 0 is the no-effect control and ±100 the full control effect.

SMILES	Methyltransferases
O=C(Cn1nc2n(Cc3ccccc3)c(=O)c3ccccc3n2c1=O)NCc1ccccc1	i
Cc1cccc(CSc2nnc3n(Cc4ccccc4)c(=O)c4ccc(C(=O)NC(C)C)cc4n23)c1	i
CN(C)c1cc(N2CCCC(NC(=O)C3CCC3)C2)ncn1 (stereo not drawn)	i
O=C(NCCCNCCCNC(=O)c1cccnc1)c1cccnc1	i
O=c1ccc2ccc(O)c(O)c2o1	i
CCCn1c(=O)c2ccc(C(=O)NC(C)CC)cc2n2c(=O)n(CC(=O)Nc3ccc(CC)cc3)nc12 (stereo not drawn)	i
CN(C)c1nc(NC2CCC(NCCc3ccc(Br)cc3OC(F)(F)F)CC2)nc2ccccc12 (stereo not drawn)	+
CCCCN1C(=O)c2cc(C(=O)Nc3cc(Cl)c(OC)cc3OC)nn2CC1(C)C(=O)NC1CCCC1 (stereo not drawn)	i
Cc1ccc(CN2CC(=O)N(Cc3ccccc3F)c3ccccc3S2(=O)=O)cc1	i
COc1ccc(CNC(=O)C2(C)Cn3cnc(C(=O)Nc4ccc(Cl)cn4)c3C(=O)N2C2CC2)cc1 (stereo not drawn)	i
CCc1ccccc1NC(=O)Cn1nc2n(CC(C)C)c(=O)c3ccc(C(=O)NCC(C)C)cc3n2c1=O	i
NC(=O)c1cccc2[nH]c(-c3ccc([C@H]4CCCN4)cc3F)nc12	+
O=c1c2ccccc2n2c(=O)n(Cc3ccccc3F)nc2n1CCc1ccccc1	i
Cc1ccc(Cn2c(=O)c3ccccc3n3c(-c4cc(Br)cs4)nnc23)cc1	i
COc1cc(C[C@@]2(O)CO[C@@H](c3ccc(O[C@@H]4O[C@H](CO)[C@@H](O)[C@H](O)[C@H]4O)c(OC)c3)[C@H]2CO)ccc1O	i
O=C(C1CCCN1[S+](=O)([O-])c1cccc(C(F)(F)F)c1)N1CCC(c2nc3ccncc3[nH]2)C1 (stereo not drawn)	i
C=CCn1c(=O)c2c(nc(-c3ccc(S(=O)(=O)O)cc3)n2C)n(C)c1=O	i
O=C(Nc1nn(Cc2ccccc2)c2cccc(N3CCOCC3)c12)C1CCC1	i
CN(C)CCCC1(c2ccc(F)cc2)OCc2cc(C#N)ccc21 (stereo not drawn)	+!
CCc1ccc(CNC(=O)C(C)n2ccc3cc(S(=O)(=O)N4CCCCC4)ccc32)cc1 (stereo not drawn)	i
OC[C@H]1O[C@@H](OCCc2ccc(O)cc2)[C@H](O)[C@@H](O)[C@@H]1O	i
CC1CCC(NC(=O)C2(C)Cn3c(ccc3-c3ccccc3)C(=O)N2CCc2cccs2)CC1 (stereo not drawn)	i
C=C1[C@H]2[C@H](O[C@@H]3O[C@H](COC(=O)/C=C/c4cc(OC)c(O)c(OC)c4)[C@@H](O)[C@H](O)[C@H]3O)OC=C(C(=O)O)[C@H]2C[C@@H]1O	+
CCc1ccc(CNC(=O)c2cc3n(n2)CC(C)(C(=O)NC2CCCC2)N(CC)C3=O)cc1 (stereo not drawn)	i
CCOC(=O)c1cccc(Nc2cc(C)nc3ccc(C)cc23)c1	+
SMILES	Methyltransferases
COc1cc(-c2ccc(O)cc2)c(OC)c(O)c1C1=CC(=O)OC1CC(=O)O (stereo not drawn)	i
Cc1ccc(NC2=CC(=O)c3sc(C)nc3C2=O)cc1	+
Cc1cccc(-c2nnn3c2nc(NCC2CCCO2)c2ccccc23)c1 (stereo not drawn)	i
CC(=O)Nc1c2n(c3ccc(F)cc13)CC(C)(C(=O)NC1CCCCCC1)N(C1CCCCCC1)C2=O (stereo not drawn)	i
CC1(C(=O)NC2CCCCC2)Cn2c(ccc2-c2ccco2)C(=O)N1CCc1ccc(Cl)cc1 (stereo not drawn)	i
NS(=O)(=O)c1ccc(CCNc2nc3c(-c4cccc(Br)c4)nnn3c3ccccc23)cc1	i
CCOC(=O)c1cc2n(n1)CC(C)(C(=O)NCc1ccc(C)cc1)N(c1cc(C)cc(C)c1)C2=O (stereo not drawn)	i
O=C(CCc1nnc2n(Cc3ccccc3Cl)c(=O)c3ccccc3n12)NC1CCCCC1	i
CN1CCN(CCCN2c3ccccc3Sc3ccc(C(F)(F)F)cc32)CC1	+
COc1ccc(C(=O)Cn2nc3n(CC(C)C)c(=O)c4ccc(C(=O)NC(C)C)cc4n3c2=O)cc1	i
O=C(O)/C=C/c1ccc(-c2ccc(O)c(C34CC5CC(CC(C5)C3)C4)c2)cc1	+
C=CC(=O)Nc1cccc(Nc2nc(Nc3ccc(N4CCN(C(C)=O)CC4)cc3OC)ncc2C(F)(F)F)c1	i
COc1cc(C2Oc3c(OC)cc(/C=C/C(=O)OC[C@H]4O[C@@H](OC(C)(C)C(=O)O)[C@H](O)[C@@H](O)[C@@H]4O)cc3C2CO)ccc1O (stereo partly drawn)	+
CCOc1ccccc1CN1C(=O)c2c(C(=O)OC)ncn2CC1(C)C(=O)NC1CCCCCC1 (stereo not drawn)	i
N#Cc1ccc(N2N=C3c4ccc(C(=O)O)cc4CC[C@@H]3[C@@H]2C2CCCC2)cc1Cl	+
Cc1ccc(O)c(N=Nc2ccccc2)n1	+
Cn1c(=O)n(C)c2cc(S(=O)(=O)Nc3ccc4c(c3)OCO4)ccc21	i
CN(CCN1C(=O)c2cc3sccc3n2CC1(C)C(=O)NC1CCCCC1)C1CCCCC1 (stereo not drawn)	i
OC[C@H]1O[C@@H](OCCc2ccccc2)[C@H](O[C@@H]2OC[C@@H](O)[C@H](O)[C@H]2O)[C@@H](O)[C@@H]1O	+
